Here are results for 39 molecules from PubChem BioAssay AID720697 (Broad Institute, 2013).

Results with a measured potency or affinity are listed apart. Inconclusive results are not listed. Values without a mark were called inactive. The source made the active and inactive calls.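 How the source made its calls: active means signal loss with fitted half-maximal concentration at or below twice the top valid tested dose in every test run; inconclusive means runs disagree, flat 30 to 70% signal loss, or poor fit; inactive means all runs flat, opposite direction, or potency beyond limit.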

The nature of this experiment: HEK293T cytotoxicity, dose response, cytotoxicity control for miR-122 modulator project, cell-based, inhibitor set, cherry-pick, set 2 (AID 720697).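 Further: 0% = median of neutral control wells and -100% = MG132 positive control wells.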 Particulars: HEK293T viability, CellTiter-Glo luminescence, 48 h; series mostly up to 26 µM.
Consider `C[C@H]1CN([C@@H](C)CO)S(=O)(=O)c2ccc(C3=CCCC3)cc2O[C@H]1CN(C)Cc1cccnc1`, for which the outcome was inactive.

In the case of `COCCNC(=O)C[C@H]1CC[C@@H]2[C@@H](COc3ccc(NS(=O)(=O)c4ccc(Cl)cc4)cc3C(=O)N2C)O1`, the outcome was inactive.

As to `CCNC(=O)C[C@@H]1CC[C@@H]2[C@@H](COc3ccc(NC(=O)c4ccccc4)cc3C(=O)N2C)O1`, the molecule was called inactive.

As to `CN1C[C@@H]2[C@H](c3ccccc31)[C@@H](CO)N2C(=O)Nc1ccccc1`, the result was inactive.

In the case of `C[C@@H]1CN([C@H](C)CO)S(=O)(=O)c2ccc(-c3ccccc3)cc2O[C@@H]1CN(C)C(=O)c1ccc2c(c1)OCO2`, the molecule was classed as inactive.

Consider `COc1ccc(N2CCc3c(C)nc4c(OC)cc(OC)cc4c32)c(OC)c1`, for which the molecule was classed as inactive.

As to `CCC(=O)N1[C@H](CO)[C@@H](c2ccccc2)[C@@H]1CN(CC)C(=O)c1cccc(F)c1`, the call was inactive.

In the case of `Cc1cccc(NC(=O)C[C@H]2CC[C@H]3[C@@H](COc4ccc(NC(=O)NC(C)C)cc4C(=O)N3C)O2)c1`, the outcome was inactive.

With `CC(=O)Oc1ccc2c(c1)C(=O)c1ccccc1CO2`, the molecule was classed as inactive.

In the case of `CN(C)CCNc1ncnc2c1sc1nc(-c3ccccc3)c3c(c12)CCCC3`, the result was inactive.

As for `OC[C@H]1[C@@H](c2ccccc2)[C@H](CNCC2CCC2)N1CC1CC1`, the molecule was classed as inactive.

On to `CN1C(=O)c2cc(NC(=O)c3ccc(C(F)(F)F)cc3)ccc2OC[C@@H]2O[C@@H](CC(=O)NCc3ccc4c(c3)OCO4)CC[C@@H]21`, for which the call was inactive.

Turning to `CN(C)CCCN(C(=O)CCc1ccccc1)c1nc2ccc(Br)cc2s1`, the molecule was classed as inactive.

Take `CCNC(=O)C[C@H]1CC[C@H]2[C@@H](COc3ccc(NS(C)(=O)=O)cc3C(=O)N2C)O1`: the call was inactive.

Take `COC(=O)C[C@H]1CC[C@@H]2[C@H](COc3ccc(NC(=O)c4cccs4)cc3C(=O)N2C)O1`: the outcome was inactive.

Consider `CC(C)CC#Cc1ccc([C@H]2[C@@H](CO)N3CCCCN(S(=O)(=O)Cc4ccccc4)C[C@H]23)cc1`, for which the outcome was inactive.

`COCC(=O)N(C)C[C@H]1Oc2cc(-c3ccccc3F)ccc2S(=O)(=O)N([C@H](C)CO)C[C@H]1C`: the call was inactive.

In the case of `Fc1ccccc1-c1nc(-c2ccncc2)no1`, the activity change, negative = cytotoxicity is -1.62% [at 6 µM].

As for `COCC(=O)N(C[C@@H]1N[C@H](CO)[C@H]1c1ccc(C2=CCCC2)cc1)C(C)C`, the molecule was called inactive.

Take `C/C=C/c1ccc([C@@H]2[C@@H](CNC(=O)c3ccncc3)N(C(=O)CC)[C@H]2CO)cc1`: the call was inactive.

As to `C[C@@H]1CN([C@H](C)CO)C(=O)c2cccc(NC(=O)c3ccc(-c4nccs4)cc3)c2O[C@H]1CN(C)S(=O)(=O)c1ccc(F)cc1`, the call was inactive.

For `CCC(=O)N(C)C[C@@H]1[C@@H](c2ccccc2)[C@H](CO)N1Cc1cccnc1`, the call was inactive.

With `C[C@H](NC(=O)C[C@H]1CC[C@@H]2[C@@H](COc3ccc(NS(=O)(=O)c4ccc(Cl)cc4)cc3C(=O)N2C)O1)c1ccccc1`, the molecule was classed as inactive.

Take `CCN(C[C@H]1N[C@@H](CO)[C@@H]1c1ccc(C2=CCCC2)cc1)C(=O)c1cccnc1`: the call was inactive.

In the case of `COc1ccc(C#Cc2ccc3c(c2)O[C@H](CN(C)C(=O)CN2CCOCC2)[C@H](C)CN([C@@H](C)CO)S3(=O)=O)cc1`, the molecule was called inactive.

For the molecule `COCC(=O)N1[C@@H](CO)[C@@H]2c3ccccc3N(C(=O)c3cccnc3)C[C@@H]21`, the call was inactive.

As for `CCN(CC)CCNc1nc(-c2ccccc2)nnc1C(F)(F)F`, the result was inactive.

In the case of `Cc1c(CC(=O)NCCCC(=O)O)c(=O)oc2cc3occ(-c4ccccc4)c3cc12`, the call was inactive.

Regarding `CNC(=O)C[C@@H]1CC[C@@H]2[C@@H](COc3ccc(NC(=O)c4ccccc4F)cc3C(=O)N2C)O1`, the outcome was inactive.

`C[C@H]1CN([C@@H](C)CO)C(=O)c2cc(C#CC3CCCC3)cnc2O[C@H]1CN(C)C(=O)Cc1ccccn1`: the molecule was called inactive.

With `Cc1nc(C)c(C(=O)Nc2ccc(Oc3ccccc3)cc2)o1`, the call was inactive.

For `CC(C)C(=O)Nc1ccc2c(c1)C(=O)N(C)[C@H]1CC[C@H](CC(=O)Nc3cccc(F)c3)O[C@@H]1CO2`, the result was inactive.

As to `CN1C(=O)c2cc(NC(=O)Cc3ccccc3)ccc2OC[C@H]2O[C@@H](CC(=O)NC3CCC3)CC[C@H]21`, the call was inactive.

As for `O=C(c1ccc(CNc2c(NC3CCCCC3)c(=O)c2=O)cc1)N1CCc2ccccc21`, the molecule was called inactive.

In the case of `C/C=C/c1ccc([C@H]2[C@@H](CNC(=O)c3ccncc3)N(C(=O)CC)[C@H]2CO)cc1`, the call was inactive.

On to `C[C@H](CO)N1C[C@H](C)[C@H](CN(C)CC2CCCCC2)OCCCC[C@H](C)Oc2ccc(NC(=O)Nc3cccc4ccccc34)cc2C1=O`, for which the outcome was inactive.

Consider `CCNC(=O)Nc1ccc2c(c1)C(=O)N(C)[C@H]1CC[C@H](CC(=O)NCc3ccccc3F)O[C@H]1CO2`, for which the call was inactive.

On to `O=C(Nc1ccccc1F)N1C[C@H]2[C@@H](c3ccccc31)[C@@H](CO)N2C(=O)C1CC1`, for which the molecule was called inactive.

Take `CCCNC(=O)C[C@H]1CC[C@H]2[C@@H](COc3ccc(NC(=O)c4cc(F)cc(F)c4)cc3C(=O)N2C)O1`: the molecule was classed as inactive.
